The values that follow come from ChEMBL document CHEMBL4513216, “Probing the Open Global Health Chemical Diversity Library for Multistage-Active Starting Points for Next-Generation Antimalarials” (ACS Infect Dis, 2020).

Screen size: about 69,000 compounds; about 8,600 (12%) showed an effect of 50% or more. Many of the other results were omitted from the sample, so strong results are more common in it than they were.

The test system of the assay is Plasmodium berghei. In words: Screen against P. berghei liver stage (PbLuc), transformed with Luciferase, at 10uM. The format is functional, HepG2. The note with it: tested at 10 uM.
With `Cc1ccccc1-c1cc(CC2(C(=O)O)CCOCC2)on1`, the INHIBITION worked out at -21.4%.

In the case of `Cc1cc(N(C)C)nc(C2COCCN2Cc2csc(C)n2)n1` (stereo not drawn), the INHIBITION came to 39.3%.

As to `CNc1oc(-c2ccc(OC)c(S(=O)(=O)N(C)C)c2)nc1C#N`, the INHIBITION is given as 8.46%.

Consider `CN(CC(F)(F)F)C(=O)Cn1cc(NC(=O)C(C)(C)C)cn1`, for which the INHIBITION is -0.551%.

As for `COc1cc(CCC(=O)NC(C)(C)C)ccc1OCC(F)(F)F`, the INHIBITION was -17.4%.

Regarding `Cc1nnc(N2C[C@H]3OCC[C@H]3[C@H](C(=O)NCC3CC3)C2)s1`, the INHIBITION amounted to 66.9%.

Regarding `CCCn1ncc(CN(CCN(C)C)Cc2ccsc2)c1C`, the INHIBITION is recorded as 57.5%.

Take `CC1c2ncc(CNC(=O)C3CC3)n2CCN1Cc1ccsc1` (stereo not drawn): the INHIBITION was determined as -10.3%.

On to `Cc1nnc(NC(=O)CN2CCc3c(nc(C4CC4)n3C)C2)s1`, for which the INHIBITION came out at 14.4%.

For `CC(C)OCCCNC(=O)CS(=O)(=O)Cc1ccc(Cl)cc1`, the INHIBITION is on record as 9.64%.

Regarding `CC(C)(C)C(=O)N1C[C@@H](F)[C@@H](OCc2nc3ccccc3o2)C1`, the INHIBITION is 70.7%.

As for `CCN(CC)c1nc(Nc2cccc(C(C)O)c2)nc2ccccc12` (stereo not drawn), the INHIBITION came out at 87.2%.

Take `CCCn1cc(-c2ccnc(NC3CCCc4ccccc43)n2)c(C)n1` (stereo not drawn): the INHIBITION is given as 72.3%.

On to `Cc1cc(=O)n2ncnc2n1CC(O)c1ccccc1F` (stereo not drawn), for which the INHIBITION was 33%.

Consider `CCn1nc(C)c2ncnc(N3CCCC(C)C3)c21` (stereo not drawn), for which the INHIBITION is 26.9%.

In the case of `O=C([C@@H]1CCCO1)N1CCn2c(Cn3cccn3)cnc2C1`, the INHIBITION is 28.7%.

Turning to `CCOc1ccc(Br)cc1S(=O)(=O)N(CC)Cc1ccc(N(C)C)cc1`, the INHIBITION came to 61.5%.

For `Cc1cc(NCCNS(=O)(=O)c2cn(C)nc2C)c2ccccc2n1`, the INHIBITION is -5.8%.

Turning to `O=C(CCn1ccc2cc(Br)ccc21)NC[C@@H]1CCCN2CCCC[C@H]12`, the INHIBITION was found to be 49%.

Take `CC(C)(C)n1ncc2c1CCCC2NCc1cccc2c1OCCO2` (stereo not drawn): the INHIBITION turned out to be 35.9%.

For the compound `CN1CCC2(CC1)C(=O)N(CC1CC1)c1ccccc12`, the INHIBITION is 14.1%.

For `O=C(CCCOc1ccccc1F)NCCCC(=O)Nc1cn[nH]c1`, the INHIBITION came out at 51.7%.

For the compound `COc1cccc(OC2CN(C(=O)C3CCCN(C(=O)N(C)C)C3)C2)c1` (stereo not drawn), the INHIBITION stood at 42.6%.

`CCCS(=O)(=O)N1C[C@@H]2C[C@H](C(=O)N(C)C)[C@H](C1)O2`: the INHIBITION came out at 49.7%.

As for `Cn1cccc1C(=O)NCc1cnc2n1CCN(CC1CC1)C2`, the INHIBITION is reported as -13%.

Take `CCc1nnsc1C(=O)N1CCCC(c2nc3ccccc3[nH]2)C1` (stereo not drawn): the INHIBITION came to 26.9%.

With `CCN(CC)C(=O)c1ccc(Cl)c(NC(=O)c2cc[nH]n2)c1`, the INHIBITION was 9.41%.

On to `COCC1(CNc2cc(C(C)C)nc(N)n2)CC1`, for which the INHIBITION is recorded as 41.2%.

Turning to `CCOc1ncccc1CNc1nnc(C)c(C)c1C#N`, the INHIBITION came to -23.45%.

Take `CN1CCN(c2cccc(Cl)c2CNCCS(C)(=O)=O)CC1`: the INHIBITION was 19.9%.

Turning to `Cc1[nH]c2ccccc2c1-c1ccnc(N[C@@H](CO)C(C)C)n1`, the INHIBITION is given as 36.7%.

Regarding `CC(C)(C)CN[C@@H]1CO[C@H](CNC(=O)Nc2ccccc2)[C@H]1O`, the INHIBITION is 41.1%.

Consider `Fc1cccc(CN2C[C@@H]3CN(Cc4ccccn4)C[C@@H]3C2)c1`, for which the INHIBITION is listed as 18.6%.

On to `c1cc2c(cc1-n1nc(C3CC3)nc1-c1csnn1)OCCO2`, for which the INHIBITION is 27.2%.

Take `CN(CC(=O)Nc1ccncc1)C1CCCN(c2cccnn2)C1` (stereo not drawn): the INHIBITION came to 4.52%.

In the case of `CC(C(=O)N1CCCN(Cc2ccc(C#N)cc2)CC1)n1cncn1` (stereo not drawn), the INHIBITION was 27.65%.

In the case of `COc1ccc(OC)c(C(=O)N2CCC(Nc3cccnc3)CC2)c1`, the INHIBITION came out at -5.08%.

Take `Cc1cc(NC(=O)c2ccc(-n3ncc(C#N)c3N)cc2)n(C)n1`: the INHIBITION turned out to be 11.2%.

With `CCC(C(=O)NCc1ccn(-c2ccc(F)cc2)n1)N1CCCC1=O` (stereo not drawn), the INHIBITION is recorded as 2.82%.

In the case of `Cc1nc(CN(C)C(=O)CN(C)C)nc2c1CCC(=O)N2CCC(C)C`, the INHIBITION is reported as 7.43%.

Turning to `Cc1ccc(C(=O)N2C[C@@H]3CCN(c4cccnc4)C[C@@H]3C2)cn1`, the INHIBITION is 19.4%.

Regarding `CCOc1ccc(C(=O)N2CCCC2c2c(C)nn(C)c2OC)cn1` (stereo not drawn), the INHIBITION came out at -105%.

With `Cn1ncc2c1C(COCC1CC1)CN(Cc1cccnc1)C2` (stereo not drawn), the INHIBITION worked out at 43.9%.

Consider `CCCn1ncc(CN2CCCC(C(=O)c3ccc(Cl)cc3C)C2)c1C` (stereo not drawn), for which the INHIBITION turned out to be 73%.

As for `Cn1cc(N2C(=O)CC[C@@H]3[C@H]2CCN3CCc2ccccc2)cn1`, the INHIBITION was 17.4%.

With `COCC(=O)N1CC[C@]2(O)CCN(Cc3ccsc3)C[C@@H]2C1`, the INHIBITION is on record as 10.5%.

Turning to `COc1ccc2c(c1)CN(CC(=O)NC1CCCC1)CC2`, the INHIBITION is on record as -2.48%.

In the case of `CN(Cc1nc(Cc2cccc(C(F)(F)F)c2)no1)CC1CCCCO1` (stereo not drawn), the INHIBITION is 42.1%.

For the compound `Cc1ccc(C(=O)Nc2cc(C(N)=O)ccc2CN(C)C)cc1Cl`, the INHIBITION is 16.4%.

As to `COc1ccc(OC2CCN(C(=O)c3ccc(C(C)=O)s3)CC2)cc1`, the INHIBITION amounted to 71.5%.

With `CO[C@@H]1CCN(C(=O)Cc2ccsc2)[C@H]1Cc1cccnc1`, the INHIBITION worked out at -41%.

As to `CC(C)NC(=O)C1CN(C(=O)COc2ccccc2)CC12CCOCC2` (stereo not drawn), the INHIBITION stood at 24.1%.

Regarding `COCCNc1nc(C2CCCC2)nc2c1CCNCC2`, the INHIBITION is recorded as -39.9%.
